Screening data: PubChem BioAssay, National Center for Advancing Translational Sciences (NCATS)
Pf growth 48h = Primary qHTS for delayed death inhibitors of the malarial parasite plastid, 48 hour incubation. P. falciparum luciferase growth in erythrocytes, 48 h. Potency, µM (series often up to 28.7 µM), usual class: inhibitors. actives 5.9% (n = 310,000). AID 504832, 2011
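Parasite viability was followed by luminescence of a genomically integrated firefly luciferase. Cultures held 0.1% parasitemia at 2% hematocrit (final), incubated under 5% CO2 at 37 C.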
Vaccinia Venus = qHTS for Stage-Specific Inhibitors of Vaccinia Orthopoxvirus: Venus Reporter Primary qHTS; Vaccinia virus Venus reporter expression, fluorescence; Potency, µM (series often up to 36.5 µM), usual class: inhibitors; actives 0.46% (n = 330,000); calls by dose curve; tested in A549 cells; note: nearly all actives have a fitted effect of over 30% in size
Vaccinia mCherry = qHTS for Stage-Specific Inhibitors of Vaccinia Orthopoxvirus: mCherry Reporter Primary qHTS. Vaccinia virus mCherry reporter infection, fluorescence. Potency, µM (doses to about 36.5 µM), hits mostly inhibitors. actives 0.63% (n = 310,000); calls by dose curve; tested in A549 cells; note: nearly all actives have a fitted effect of over 35% in size
NS1 inh = qHTS Assay for Inhibitors of Influenza NS1 Protein Function. actives 0.4% (n = 270,000). Potency, µM (highest dose often 46.1 µM); calls by dose curve; note: actives are rising curves; nearly all actives have a fitted effect of over 50% in size
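Compounds were scored for reversing the slow growth caused by influenza A NS1 in S. cerevisiae, measured by optical density at 600 nm. Assay medium contained 2% galactose at pH 6.0; NS1-free yeast of the same strain were the positive control.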
Pf growth 96h = Primary qHTS for delayed death inhibitors of the malarial parasite plastid, 96 hour incubation; P. falciparum luciferase reporter growth, 96 h; Potency, µM (doses to about 28.7 µM), hits mostly inhibitors; actives 6.9% (n = 320,000); AID 504834, 2011
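Parasite growth measured via integrated firefly luciferase reporter in P. falciparum. Infected erythrocytes at 2% hematocrit, 0.05% parasitemia final were treated 96 hours at 37 C under 5% CO2, and luminescence was read.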
HCV inh = qHTS Assay for Inhibitors of Hepatitis C Virus (HCV) | Huh7.5.1 HCVcc-Cre infection, luciferase reporter, 44 h | AID 651820, 2012 | actives 3.4% (n = 340,000) | Potency, µM (doses to about 41.8 µM), usual class: inhibitors
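A cell-based infection assay in which seeded cells (1,000 per well) receive test compound after 4 h, are inoculated with HCVcc-Cre at approximately 0.5 moi, and are incubated 44 h before luminescence detection.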
Of the large screens only hits and unclear results are named; the others gave an inactive call. Hits are enriched below; roughly 11% of the tested compounds scored in any of these assays. Unless noted, calls come from the whole dose curve; as a rule, active = well fitted inhibition curve with a large enough effect; inconclusive = small, poorly fitted or top-dose-only effect, or another doubt; inactive = no such curve, though single readings can be large or run the other way.

COc1ccc(NC(=O)CSc2nnc(Cn3cnc4ccccc43)n2C)cc1	Pf growth 96h 2.33µM (no result: Vaccinia mCherry)
NC1=C(Cl)C(=O)c2ccccc2C1=O	Vaccinia Venus inconclusive, Vaccinia mCherry inconclusive, HCV inh 8.9µM (no result: Pf growth 48h, NS1 inh, Pf growth 96h)
COc1ccc(C2=Nn3c(nnc3-c3ccc(OC)cc3)SC2)cc1	Pf growth 48h 10µM, HCV inh 3.5µM (no result: Vaccinia Venus, Vaccinia mCherry, Pf growth 96h)
Nc1nc(COC(=O)c2ccc3c(c2)OCCO3)nc(Nc2ccccc2)n1	HCV inh 11µM (no result: NS1 inh)
CCSc1nc(C2CC2)cc(-c2cccs2)c1C#N	HCV inh 7.9µM (no result: Pf growth 48h)
C=CCNc1oc(COc2ccc(C)cc2)nc1C#N	Pf growth 96h 6.6µM (no result: Pf growth 48h)
Cc1nn(Cc2ccccc2)c(C)c1C(=O)NCC(c1cccs1)N1CCOCC1 (stereo not drawn)	Pf growth 48h inconclusive (no result: NS1 inh)
CCC1CCCCN1S(=O)(=O)c1ccc(S(=O)(=O)N(Cc2ccccn2)CC2CCCO2)cc1 (stereo not drawn)	none
CCOc1cccc(-c2nnc3n2N=C(c2cc(OC)ccc2OC)CS3)c1	Pf growth 48h 12µM, Pf growth 96h 12µM, HCV inh 11µM
CC1(C(=O)Nc2cnc3ccccc3c2)CCN1C(=O)CCc1ccccc1 (stereo not drawn)	none (no result: Pf growth 48h, NS1 inh, Pf growth 96h, HCV inh)
COc1ccc(C(=O)N/N=C/c2ccc(OC)c(CN3CCc4cc(OC)c(OC)cc4C3C)c2)cc1 (stereo not drawn)	Pf growth 48h 9.28µM, HCV inh inconclusive (no result: NS1 inh)
Cc1ccc(-c2nnc(Nc3ccc4c(c3)OCO4)c3ccccc23)cc1S(=O)(=O)NCCO	Pf growth 48h 3.29µM, Vaccinia Venus inconclusive, Vaccinia mCherry inconclusive, Pf growth 96h inconclusive
COc1ccc(/C=N/Nc2cc(C)nc3ccccc23)cc1	Pf growth 48h 0.74µM, Vaccinia Venus inconclusive, Vaccinia mCherry inconclusive, HCV inh inconclusive
COCCCN(Cc1ccco1)C(=O)CSc1nc2ncccc2[nH]1	Pf growth 96h 13.1µM (no result: Vaccinia Venus, Vaccinia mCherry)
O=C1CCc2cc(S(=O)(=O)N3CCN(Cc4ccc5c(c4)OCO5)CC3)ccc2N1	none (no result: HCV inh)
CCOC(=O)c1sc(Nc2nc3c(OC)cccc3s2)nc1C	none (no result: Vaccinia Venus, Vaccinia mCherry)
N/C(=N/O)C(c1ccccc1)c1ccccc1	Pf growth 48h inconclusive, Pf growth 96h inconclusive
Cc1ccc(C)c(N(Cc2cc3ccc(C)cc3[nH]c2=O)C(=O)c2ccco2)c1	Pf growth 48h inconclusive, Pf growth 96h 7.4µM, HCV inh inconclusive (no result: Vaccinia Venus, Vaccinia mCherry)
Cc1ccc(CN(C)C(=O)CN2C(=O)NC(c3ccccc3)(c3ccccc3)C2=O)c(C)c1	Pf growth 48h 13.1µM, Pf growth 96h inconclusive, HCV inh inconclusive (no result: Vaccinia Venus, Vaccinia mCherry, NS1 inh)
COc1ccc(OC)c(NC(=O)CC2SC(=N)N(c3ccccc3)C2=O)c1 (stereo not drawn)	HCV inh inconclusive (no result: NS1 inh)
O=C(NC1CCCCC1)c1ccc(CSc2nc3cccnc3n2Cc2ccccc2)cc1	none (no result: Pf growth 48h, NS1 inh, Pf growth 96h, HCV inh)
CCc1c(C)sc(NC(=O)c2cc(CC(C)C)on2)c1C#N	Pf growth 96h 13µM (no result: Pf growth 48h)
Cc1nc2ccccc2n1CC(O)COc1ccc(C(=O)O)cc1 (stereo not drawn)	none (no result: Pf growth 48h, NS1 inh, Pf growth 96h, HCV inh)
CCN(Cc1cccs1)C(=O)CN1C(=O)NC(c2ccccc2)(c2ccccc2)C1=O	Pf growth 48h inconclusive, Pf growth 96h 13.1µM (no result: Vaccinia Venus, Vaccinia mCherry, NS1 inh)
COc1cccc2c1C(=N)c1c(O)c3c(c(O)c1C2=O)C[C@](O)(C(C)=O)C[C@@H]3O[C@H]1C[C@H](N)[C@@H](O)[C@H](C)O1	none (no result: Pf growth 48h, Vaccinia Venus, Vaccinia mCherry, Pf growth 96h, HCV inh)
CC1(C)CC(=O)C2=C(C1)NC(=O)CC2c1ccc(F)cc1 (stereo not drawn)	Vaccinia Venus inconclusive (no result: Vaccinia mCherry)
CC(=O)OCC(=O)[C@@]1(O)CCC2C3CCC4=CC(=O)CC[C@]4(C)C3C(O)C[C@]21C (stereo partly drawn)	none (no result: Pf growth 48h, NS1 inh, Pf growth 96h, HCV inh)
Cc1cc(C)c(S(=O)(=O)N2CCN(C(=O)c3cc4ccccc4o3)CC2)c(C)c1	Pf growth 48h inconclusive, Pf growth 96h inconclusive (no result: NS1 inh)
